The results in this text go back to paper PMC4081100, “A DNA-binding-site landscape and regulatory network analysis for NAC transcription factors in Arabidopsis thaliana”.

Common to all, as to assay: universal protein binding microarray (PBM); transcription factors of Arabidopsis thaliana; high values mean tight binding
One test concerns the target GST-NTL6(1-168) (Arabidopsis thaliana, UniProt Q9SCK6 1-168). The following applies: protein: recombinant; tags: GST; chain copies: 2; dsDNA, one strand shown. The procedure, abridged:
(§1)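 Protein amounts were determined by A280 or anti-GST western blot after glutathione–Sepharose 4B purification of GST-tagged proteins induced in cells, with zinc acetate included for zinc-finger proteins. Duplicate runs at 200 to 500 nM final were done on custom all-10-mer Agilent 4 × 180K arrays made double-stranded by primer extension. The normalised enrichment score (E-score) over gapped and ungapped 8-mers is the measure of binding.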

The target of the next test is T1, GST-ANAC055(1-171) (Arabidopsis thaliana, UniProt Q9LDY8 1-171).
T1 sequence: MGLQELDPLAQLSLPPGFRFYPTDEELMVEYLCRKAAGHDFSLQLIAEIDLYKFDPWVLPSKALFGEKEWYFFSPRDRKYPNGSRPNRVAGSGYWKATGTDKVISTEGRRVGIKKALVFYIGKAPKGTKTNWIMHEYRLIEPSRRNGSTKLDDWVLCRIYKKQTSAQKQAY
The note with it: protein: recombinant; tags: GST; chain copies: 2; dsDNA, one strand shown. Put shortly:
as §1

A further test concerns the target T2, GST-ATAF1 NAC domain (Arabidopsis thaliana, UniProt Q39013 7-158).
T2 sequence: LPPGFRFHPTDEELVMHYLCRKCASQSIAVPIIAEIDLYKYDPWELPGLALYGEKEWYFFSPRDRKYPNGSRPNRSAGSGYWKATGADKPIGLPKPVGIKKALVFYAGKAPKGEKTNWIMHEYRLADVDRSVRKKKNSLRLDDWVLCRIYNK
The note with it: protein: recombinant; tags: GST; chain copies: 2; dsDNA, one strand shown. Put shortly: as §1

Test [1] addresses T3, GST-ANAC092(1-285) full length (Arabidopsis thaliana, UniProt Q9FKA0 1-285).
T3 sequence: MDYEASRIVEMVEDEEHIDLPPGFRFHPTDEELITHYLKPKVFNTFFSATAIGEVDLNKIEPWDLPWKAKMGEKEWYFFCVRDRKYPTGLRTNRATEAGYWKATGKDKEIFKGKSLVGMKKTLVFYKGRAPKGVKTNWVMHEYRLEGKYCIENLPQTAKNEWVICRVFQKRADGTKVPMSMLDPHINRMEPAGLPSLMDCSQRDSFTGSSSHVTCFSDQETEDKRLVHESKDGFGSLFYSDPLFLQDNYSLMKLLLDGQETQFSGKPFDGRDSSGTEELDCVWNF
The note with it: protein: recombinant; tags: GST; chain copies: 2; dsDNA, one strand shown. The procedure, abridged: as §1

The target of a further test is T4, GST-NST2(1-184) (Arabidopsis thaliana, UniProt Q9M274 1-184).
T4 sequence: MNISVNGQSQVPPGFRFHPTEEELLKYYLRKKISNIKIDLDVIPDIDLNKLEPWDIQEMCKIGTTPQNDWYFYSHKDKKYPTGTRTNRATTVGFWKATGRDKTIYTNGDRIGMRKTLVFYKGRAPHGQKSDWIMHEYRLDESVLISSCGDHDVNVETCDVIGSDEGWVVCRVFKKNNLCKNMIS
The note with it: protein: recombinant; tags: GST; chain copies: 2; dsDNA, one strand shown. Put shortly: as §1

Another test has as its target T5, GST-SND1(1-203) (Arabidopsis thaliana, UniProt Q9LPI7 1-203).
T5 sequence: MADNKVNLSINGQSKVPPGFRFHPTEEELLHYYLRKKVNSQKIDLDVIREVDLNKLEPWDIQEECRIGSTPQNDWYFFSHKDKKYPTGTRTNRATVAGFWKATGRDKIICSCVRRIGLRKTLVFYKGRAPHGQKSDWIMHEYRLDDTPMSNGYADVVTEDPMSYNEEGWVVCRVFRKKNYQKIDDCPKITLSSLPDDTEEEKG
The note with it: protein: recombinant; tags: GST; chain copies: 2; dsDNA, one strand shown. Put shortly: as §1

In another test the target is T6, GST-VND3 NAC domain (Arabidopsis thaliana, UniProt Q9FH59 12-162).
T6 sequence: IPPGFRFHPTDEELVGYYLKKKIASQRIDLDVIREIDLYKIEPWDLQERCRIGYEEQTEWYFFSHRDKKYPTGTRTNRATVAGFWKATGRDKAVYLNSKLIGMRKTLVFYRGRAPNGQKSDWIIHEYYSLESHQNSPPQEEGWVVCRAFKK
The note with it: protein: recombinant; tags: GST; chain copies: 2; dsDNA, one strand shown. The procedure, abridged:
as §1

A further test has as its target T7, GST-VND7 NAC domain (Arabidopsis thaliana, UniProt Q9C8W9 9-158).
T7 sequence: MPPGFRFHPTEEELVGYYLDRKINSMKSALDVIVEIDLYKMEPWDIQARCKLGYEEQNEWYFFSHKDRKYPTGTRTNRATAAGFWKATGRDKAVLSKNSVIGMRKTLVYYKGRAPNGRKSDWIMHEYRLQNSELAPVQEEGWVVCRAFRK
The note with it: protein: recombinant; tags: GST; chain copies: 2; dsDNA, one strand shown. Put shortly: as §1

In a further test the target is T8, GST-ANAC092(1-176) (Arabidopsis thaliana, UniProt Q9FKA0 1-176).
T8 sequence: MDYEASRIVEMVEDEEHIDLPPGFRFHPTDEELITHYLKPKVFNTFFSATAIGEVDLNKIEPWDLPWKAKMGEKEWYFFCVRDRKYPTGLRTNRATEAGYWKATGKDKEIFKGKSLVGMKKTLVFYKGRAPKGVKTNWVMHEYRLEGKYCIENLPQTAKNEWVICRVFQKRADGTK
The following applies: protein: recombinant; tags: GST; chain copies: 2; dsDNA, one strand shown. The procedure, abridged:
as §1

The next test addresses T9, GST-ANAC019 NAC domain (Arabidopsis thaliana, UniProt Q9C932 14-162).
T9 sequence: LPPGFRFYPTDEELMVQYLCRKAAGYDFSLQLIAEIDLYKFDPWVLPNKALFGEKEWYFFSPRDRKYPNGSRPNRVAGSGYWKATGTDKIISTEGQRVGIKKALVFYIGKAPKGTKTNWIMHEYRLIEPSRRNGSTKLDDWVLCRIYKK
The note with it: protein: recombinant; tags: GST; chain copies: 2; dsDNA, one strand shown. Put shortly:
as §1

For another test, the target named is T10, GST-NTL8 NAC domain (Arabidopsis thaliana, UniProt Q9XIN7 14-156).
T10 sequence: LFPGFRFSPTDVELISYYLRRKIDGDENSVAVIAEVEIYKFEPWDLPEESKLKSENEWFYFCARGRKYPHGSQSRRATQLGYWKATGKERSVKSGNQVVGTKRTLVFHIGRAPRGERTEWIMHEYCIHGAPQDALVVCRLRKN
The note with it: protein: recombinant; tags: GST; chain copies: 2; dsDNA, one strand shown. Put shortly: as §1

The target in a further test is GST-WRKY1(266-371) (Arabidopsis thaliana, UniProt Q9SI37 266-371). The note with it: protein: recombinant; tags: GST; dsDNA, one strand shown. Put shortly:
as §1

For another test, the target named is T11, GST-NAP(1-166) (Arabidopsis thaliana, UniProt O49255 1-166).
T11 sequence: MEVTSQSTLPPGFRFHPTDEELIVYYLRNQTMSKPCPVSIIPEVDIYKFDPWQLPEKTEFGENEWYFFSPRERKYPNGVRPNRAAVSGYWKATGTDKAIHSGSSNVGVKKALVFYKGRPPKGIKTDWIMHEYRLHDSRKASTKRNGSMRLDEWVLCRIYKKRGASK
The following applies: protein: recombinant; tags: GST; chain copies: 2; dsDNA, one strand shown. Put shortly:
as §1

Chain of GST-NTL6(1-168) (Q9SCK6 1-168): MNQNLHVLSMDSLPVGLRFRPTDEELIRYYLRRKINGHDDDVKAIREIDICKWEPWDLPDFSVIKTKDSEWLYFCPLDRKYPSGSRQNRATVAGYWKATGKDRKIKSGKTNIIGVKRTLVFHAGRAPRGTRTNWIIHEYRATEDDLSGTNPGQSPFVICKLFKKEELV
Chain of GST-WRKY1(266-371) (Q9SI37 266-371): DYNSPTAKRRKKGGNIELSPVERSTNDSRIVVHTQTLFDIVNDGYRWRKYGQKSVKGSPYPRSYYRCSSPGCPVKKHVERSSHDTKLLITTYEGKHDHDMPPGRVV

For the sequence ATTTCTTA, the binding signal was 0.409 E-score with GST-NTL6(1-168); 0.0799 E-score with GST-ANAC055(1-171); 0.19 E-score in the test with GST-ATAF1 NAC domain; 0.185 E-score in [1]; 0.126 E-score in the test with GST-NST2(1-184); 0.225 E-score with GST-SND1(1-203). Also, the binding signal amounted to 0.0914 E-score in the test with GST-VND3 NAC domain and 0.148 E-score in the test with GST-VND7 NAC domain.

Consider GTTAAGGA, for which the binding signal worked out at 0.116 E-score in the test with GST-ANAC092(1-176); 0.424 E-score with GST-NTL6(1-168); 0.178 E-score in the test with GST-ANAC019 NAC domain; 0.165 E-score with GST-ANAC055(1-171); 0.11 E-score with GST-ATAF1 NAC domain; 0.0916 E-score in test [1]. Besides, the binding signal was found to be 0.16 E-score with GST-NST2(1-184); 0.273 E-score in the test with GST-NTL8 NAC domain; 0.276 E-score with GST-SND1(1-203); 0.176 E-score with GST-VND3 NAC domain; 0.0559 E-score in the test with GST-WRKY1(266-371).

Take CACGACAC: the binding signal in the test with GST-ANAC092(1-176) was determined as 0.321 E-score; with GST-ANAC019 NAC domain, 0.41 E-score; with GST-ANAC055(1-171), 0.372 E-score; with GST-ATAF1 NAC domain it was 0.338 E-score; in [1], 0.355 E-score; with GST-NAP(1-166) it was 0.343 E-score. The binding signal in the test with GST-NST2(1-184) is 0.134 E-score; with GST-NTL8 NAC domain it was 0.0614 E-score; in the test with GST-SND1(1-203), 0.0543 E-score; with GST-VND3 NAC domain, 0.299 E-score; with GST-VND7 NAC domain it was 0.348 E-score.

For ACGTTACA, the binding signal with GST-ANAC092(1-176) was 0.354 E-score; with GST-ANAC055(1-171), 0.157 E-score; with GST-ATAF1 NAC domain it was 0.244 E-score; in [1], 0.404 E-score; with GST-NAP(1-166), 0.23 E-score; with GST-NST2(1-184), 0.222 E-score. The values for the binding signal in the test with GST-SND1(1-203), with GST-VND3 NAC domain and in the test with GST-VND7 NAC domain were 0.362 E-score, 0.217 E-score and 0.153 E-score, respectively.

Regarding ACGCAAAC, the binding signal worked out at 0.459 E-score with GST-ANAC092(1-176); 0.391 E-score with GST-ANAC019 NAC domain; 0.265 E-score in the test with GST-ANAC055(1-171); 0.258 E-score with GST-ATAF1 NAC domain; 0.471 E-score in test [1]; 0.368 E-score in the test with GST-NAP(1-166). Moreover, the binding signal in the test with GST-NST2(1-184) stood at 0.357 E-score; in the test with GST-NTL8 NAC domain, 0.0692 E-score; with GST-SND1(1-203), 0.431 E-score; with GST-VND3 NAC domain, 0.378 E-score; with GST-VND7 NAC domain, 0.314 E-score.

Regarding GGTCAAAA, the binding signal amounted to 0.0966 E-score with GST-ANAC092(1-176); 0.101 E-score with GST-NTL6(1-168); 0.0727 E-score with GST-ANAC055(1-171); 0.116 E-score with GST-NTL8 NAC domain; 0.123 E-score with GST-SND1(1-203); 0.0741 E-score with GST-VND3 NAC domain. Further, the binding signal in the test with GST-WRKY1(266-371) is 0.478 E-score.

Turning to ACAAGTTA, the binding signal with GST-ANAC092(1-176) was found to be 0.362 E-score; with GST-ANAC055(1-171), 0.106 E-score; in the test with GST-ATAF1 NAC domain, 0.162 E-score; in test [1], 0.41 E-score; with GST-NST2(1-184) it was 0.194 E-score; with GST-SND1(1-203), 0.216 E-score. In addition, the binding signal with GST-VND3 NAC domain turned out to be 0.152 E-score; in the test with GST-VND7 NAC domain, 0.146 E-score.
